Screens deposited in PubChem BioAssay by National Center for Advancing Translational Sciences (NCATS).
An excerpt weighted towards active compounds, which were near 19% of everything screened.
HT1080 IDH1KD tx: HT-1080 IDH1 knockdown cell toxicity (counter line) | HT-1080 IDH1 knockdown viability, ATP luminescence, 48 h | Potency, µM (series often up to 46.1 µM), hits mostly cytotoxic | 360,000 tested, 2% active
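Cytotoxicity counter-line: IDH1KD HT-1080, 48 h, CellTiter-Glo. Curves classed by r2, magnitude and activity.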
IL1B secr inh: inhibitors of inflammasome signaling (IL-1 beta secretion). activity change, % at 57.5 µM. THP-1 LPS/ATP IL-1B secretion, AlphaLISA, 16 h; hits give low values. 360,000 tested, 4.7% active; in the data active = activity change below about -50%; inconclusive = mostly about -30% to -49%
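Secreted IL-1B measured by AlphaLISA bead assay after 16 h compound exposure of THP-1 cells; compounds (final up to 57.5 uM) added 1 h before LPS (250 ng/mL) and ATP (1.25 mM) stimulation; lower signal means less secretion.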
TDP1 cell CPT: growth inhibition of DT40 Tdp1-/-;hTDP1 cells with camptothecin (screen for TDP1 inhibitors); 420,000 tested, 12% active; Potency, µM (titrated, usually from 46.2 µM), hits mostly inhibitors; AID 686979; chicken DT40 Tdp1-/-;hTDP1 cells + 20 nM CPT, ATP luminescence, 48 h; note: nearly all actives have a fitted effect of over 55% in size
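Chicken DT40 Tdp1-/- cells stably complemented with human TDP1 were seeded at 400 cells/well in medium containing 20 nM camptothecin, exposed to pin-transferred compounds, and grown at 37 °C for at least 48 hr. Viability was read as ATP luminescence.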
TDP1 cell noCPT: qHTS for Inhibitors of human tyrosyl-DNA phosphodiesterase 1 (TDP1): qHTS in cells in absence of CPT | DT40 Tdp1-/- hTDP1 cells, no CPT, ATP luminescence, 48 h | Potency, µM (titrated, usually from 46.2 µM), hits mostly inhibitors | 420,000 tested, 15% active | AID 686978, 2013; note: nearly all actives have a fitted effect of over 55% in size
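A cellular qHTS used chicken DT40 cells lacking endogenous Tdp1 but carrying stably transfected human TDP1. Compounds were applied without camptothecin, and cell growth kinetics were judged by ATP-dependent luminescence after ≥48 hr.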
HT1080-NT tox: kills 2HG-producing HT-1080-NT fibrosarcoma cells; Potency, µM (highest dose often 46.1 µM), usual class: cytotoxic; AID 686970; HT-1080-NT fibrosarcoma viability, CellTiter-Glo ATP luminescence, 48 h; 360,000 tested, 1.6% active;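 note: NT is the 2HG producing partner of a matched IDH1 knockdown line; nearly all actives have a fitted effect of over 55% in size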
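Viability by CellTiter-Glo luminescence after 48 h compound exposure at 37C of HT-1080-NT cells (750/well, RPMI, 5% FBS). % activity scaled between DMSO wells and medium-only wells, then curve-fitted and categorized by curve class.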
Each line names hits and unclear results; the compound was inactive in the other large screens. Unless noted, calls come from the whole dose curve; as a rule, active = well fitted curve in the direction sought with a large enough effect; inconclusive = small, poorly fitted or top-dose-only effect, or another doubt; inactive = no such curve, though single readings can be large; an effect the other way counts as inactive or inconclusive.

CCOC(=O)C1CC2=C(CCCC2=O)N(Cc2ccccc2)C1=O (stereo unspecified)	none
CCN(CC)c1ccc(NC(=O)c2cc(OC)cc(OC)c2)c(C)c1	HT1080 IDH1KD tx 4.6µM, TDP1 cell CPT 1.3µM, TDP1 cell noCPT 1.3µM, HT1080-NT tox 3.7µM
COC(=O)C(C)Sc1nnc2cc(C)c3cc(C)cc(C)c3n12 (stereo unspecified)	none (no result: HT1080 IDH1KD tx, IL1B secr inh, HT1080-NT tox)
COc1ccc(C2=CC(=O)C[C@H](c3ccc(OC)cc3)C2)cc1	TDP1 cell noCPT inconclusive
O=C(OCC(=O)c1c[nH]c2ccccc12)c1ccc(F)c(S(=O)(=O)N2CCOCC2)c1	TDP1 cell noCPT inconclusive
CN1CCN(C(=S)NC(=O)/C=C/c2cccc3ccccc23)CC1	HT1080 IDH1KD tx inconclusive, HT1080-NT tox 10µM
Nc1ccccc1SSc1ccccc1N	HT1080 IDH1KD tx 23.1µM, IL1B secr inh -97.1, TDP1 cell CPT 5.17µM, TDP1 cell noCPT 3.66µM, HT1080-NT tox inconclusive
CC(C)c1ccc(OCc2cc(=O)n3c4c(sc3n2)CCCC4)cc1	none (no result: HT1080 IDH1KD tx, IL1B secr inh, HT1080-NT tox)
COc1ccc(-c2c(C)nn3c(N)c(-c4ccccc4)cnc23)cc1OC	IL1B secr inh inconclusive, TDP1 cell CPT 5.8µM, TDP1 cell noCPT 6.51µM
CSc1ccc(CNC(=O)Cn2nc(C)c3c(C)n(-c4ccc(C)cc4)nc3c2=O)cc1	TDP1 cell noCPT inconclusive
Cc1ccc(/C=C2\SC(=S)N(CC3CCCO3)C2=O)o1 (stereo unspecified)	IL1B secr inh -96, TDP1 cell CPT inconclusive, TDP1 cell noCPT inconclusive
Cc1ccc(CNC(=O)CSc2nnc(CNC(=O)c3ccccc3)o2)cc1	IL1B secr inh -73.2
CCCCCC(=O)Nc1cc(S(=O)(=O)N2CCOCC2)ccc1N1CCN(C)CC1	none
CCOC(=O)C1CCCN(S(=O)(=O)c2ccc3c(c2)N(C)C(=O)CC(=O)N3C)C1 (stereo unspecified)	none
NNC(=O)C12CC3CC(C1)CC(n1ncnn1)(C3)C2	none
COc1ccccc1NC(=O)Cn1nnc(C(=O)NCc2cccs2)c1N	HT1080 IDH1KD tx 2.06µM, TDP1 cell CPT 0.581µM, TDP1 cell noCPT 0.461µM, HT1080-NT tox 2.31µM
O=C1CC(c2ccco2)Cc2[nH]c(=O)c(C(=O)Nc3ccccc3)cc21 (stereo unspecified)	TDP1 cell CPT inconclusive, TDP1 cell noCPT 10µM (no result: HT1080 IDH1KD tx, IL1B secr inh, HT1080-NT tox)
CCCCCC(=O)NN1C(=S)N(c2ccc(OC)cc2)C(=O)C1CC(=O)Nc1ccccc1 (stereo unspecified)	none
Cc1cccc(C(=O)NC(=S)Nc2c(C)n(C)n(-c3ccccc3)c2=O)c1	none
CC(CC(=O)Nc1ccc2c(c1)c(=O)n(C)n2-c1ccc2ccccc2c1)C(F)(F)F (stereo unspecified)	HT1080 IDH1KD tx inconclusive, TDP1 cell CPT 5.2µM, TDP1 cell noCPT 2.6µM, HT1080-NT tox inconclusive
Cc1ccc2[nH]cc(C(c3ccccc3)c3cccs3)c2c1 (stereo unspecified)	TDP1 cell CPT inconclusive, TDP1 cell noCPT 18.4µM (no result: HT1080 IDH1KD tx, IL1B secr inh, HT1080-NT tox)
CCOC(=O)N1CCN(S(=O)(=O)c2ccc(F)c(C(=O)Nc3ccc(C)c(Cl)c3)c2)CC1	IL1B secr inh -70, TDP1 cell CPT 16µM, TDP1 cell noCPT 21µM
CCN(CC)C(=O)[C@H]1C[C@H](CC(=O)NC/C=C(\C)CCC=C(C)C)C(=O)N2CCc3c([nH]c4cc(CCC(=O)N(C)C)ccc34)[C@]12C	IL1B secr inh inconclusive, TDP1 cell CPT 16µM, TDP1 cell noCPT 15µM
O=[N+]([O-])c1ccc(SCCc2ccccn2)cc1	none
CC(=O)c1ccc(Nc2cc(C)nc3c(C)cc(C)cc23)cc1	HT1080 IDH1KD tx 8.2µM, IL1B secr inh -95.4, TDP1 cell CPT 4.61µM, TDP1 cell noCPT 4.61µM, HT1080-NT tox 9.2µM
CCOC(=O)C(C)Sc1nnc2c3ccccc3n(C)c2n1 (stereo unspecified)	none
CC(COc1ccccc1)N1CCC(CO)(CCc2ccccc2)CC1 (stereo unspecified)	HT1080 IDH1KD tx inconclusive, IL1B secr inh -67, TDP1 cell CPT inconclusive, TDP1 cell noCPT inconclusive, HT1080-NT tox 16µM
Cc1ccc(S(=O)(=O)N[C@@H](C)C(=O)N2CCC(C(=O)N[C@@H](Cc3ccccc3)C(=O)O)CC2)cc1	none
OC(Cn1ccnc1)c1ccc(Cl)cc1Cl (stereo unspecified)	none
COC(=O)c1c(C(=O)OC)n(CCCN)c2ccc(C)cc12	HT1080 IDH1KD tx inconclusive, IL1B secr inh inconclusive, TDP1 cell CPT 23.1µM, TDP1 cell noCPT 13µM, HT1080-NT tox inconclusive
COc1cc2ncnc(NCc3ccccc3C)c2cc1OC	TDP1 cell CPT inconclusive, TDP1 cell noCPT inconclusive
